JMJD2A Tudor inh: qHTS Assay for Inhibitors of JMJD2A-Tudor Domain | AlphaScreen JMJD2A-Tudor / H3K4me3 peptide binding | Potency, µM (top dose mostly 114 µM), for the others: at the top dose activity change, negative = inhibition, actives largely listed as inhibitors | 390,000 compounds, 4.4% hits | AID 504339, 2011; also: potency is read from the fitted curve at half-maximal effect; % is scaled to controls: 0 for no effect and ±100 for the full control effect; nearly all actives have a fitted effect of over 50% in size
TDP1 inh: qHTS Assay for Inhibitors of Tyrosyl-DNA Phosphodiesterase (TDP1); Tyrosyl-DNA phosphodiesterase 1 (Homo sapiens), Q9NUW8; recombinant TDP1, AlphaScreen DNA substrate cleavage; 350,000 compounds, 0.28% hits; Potency, µM (doses to about 130 µM), without a hit: at the top dose activity change, negative = inhibition, usual class: inhibitors; also: potency is read from the fitted curve at half-maximal effect; % is scaled to controls: 0 for no effect and ±100 for the full control effect; nearly all actives have a fitted effect of over 40% in size
Target sequence (Q9NUW8 whole entry, looked up): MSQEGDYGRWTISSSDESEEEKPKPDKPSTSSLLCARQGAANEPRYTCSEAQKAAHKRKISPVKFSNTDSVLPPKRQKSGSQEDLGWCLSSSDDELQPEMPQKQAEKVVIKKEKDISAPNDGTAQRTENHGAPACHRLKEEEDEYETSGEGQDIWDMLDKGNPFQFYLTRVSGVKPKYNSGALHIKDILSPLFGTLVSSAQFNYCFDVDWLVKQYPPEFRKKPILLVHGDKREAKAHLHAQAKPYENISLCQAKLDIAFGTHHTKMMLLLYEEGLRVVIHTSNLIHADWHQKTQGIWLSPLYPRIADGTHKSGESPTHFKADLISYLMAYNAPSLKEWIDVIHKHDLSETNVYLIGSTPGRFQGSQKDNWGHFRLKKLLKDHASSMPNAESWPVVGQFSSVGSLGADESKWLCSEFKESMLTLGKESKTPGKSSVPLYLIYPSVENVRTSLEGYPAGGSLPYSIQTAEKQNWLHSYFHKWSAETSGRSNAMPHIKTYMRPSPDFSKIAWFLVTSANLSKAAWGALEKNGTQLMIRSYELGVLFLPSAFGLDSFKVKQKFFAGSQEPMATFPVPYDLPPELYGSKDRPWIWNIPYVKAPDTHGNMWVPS
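Recombinant E. coli-expressed Tdp1 (1 nM) preincubated with compound 15 min at RT, then 5'-biotin/3'-phosphotyrosine-FITC DNA substrate (15 nM) added for 5 min. AlphaScreen beads (10 ug/ml) added, 10 min RT; tyrosine-FITC cleavage read as signal loss.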
Six1-Eya2 blk: qHTS Assay for Inhibitors of the Six1/Eya2 Interaction; AlphaScreen GST-Six1/His-Eya2 binding, biochemical; hits give low values; activity change, % (test concentration not listed); 360,000 compounds, 0.56% hits; AID 651725, 2012; in the data active = activity change below about -65%; inconclusive = mostly about -30% to -63%; also: % is scaled to controls: 0 for no effect and ±100 for the full control effect
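AlphaScreen with GST-Six1 and His-Eya2 (5X mix: 250 nM and 500 nM), glutathione donor and nickel acceptor beads; buffer 50 mM Tris pH 8.0, 300 mM NaCl, 1 mM TCEP; 1 h at 37 C in the dark.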
BAZ2B inh: qHTS Assay for Inhibitors of BAZ2B | Bromodomain adjacent to zinc finger domain protein 2B (Homo sapiens), Q9UIF8 | AlphaScreen BAZ2B-H3K14Ac peptide displacement | Potency, µM (highest dose often 114 µM), without a hit: top-dose activity change, negative = inhibition, usual class: inhibitors | 360,000 compounds, 4.4% hits | AID 504333, 2011; also: potency is read from the fitted curve at half-maximal effect; % is scaled to controls: 0 for no effect and ±100 for the full control effect; nearly all actives have a fitted effect of over 60% in size
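BAZ2B 50 nM plus b-H3(5-23)K14Ac 50 nM, PBS pH 7.4/0.01% Tween-20, 30 min RT; compound added (max 110 uM), 30 min RT; streptavidin donor/Ni-chelate acceptor beads 10 ug/mL final, 20 min dark; AlphaScreen read.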
CtBP-E1A blk: qHTS Assay for Inhibitors of the CtBP/E1A Interaction. AlphaScreen GST-E1A/His-CtBP binding, 1536-well; hits give low values. activity change, % (no concentration beside the values). 340,000 compounds, 0.49% hits; in the data active = activity change below about -65%; inconclusive = mostly about -30% to -63%; also: % is scaled to controls: 0 for no effect and ±100 for the full control effect
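Homogeneous bead-based format: GST-tagged E1A captured on glutathione donor beads, His-tagged CtBP on nickel acceptor beads; compounds precede bead addition by 2 h at 37 °C.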
HP1b chromo inh: HTS for Inhibitors of HP1-beta Chromodomain Interactions with Methylated Histone Tails | Chromobox protein homolog 1 (Homo sapiens), P83916 | Potency, µM (highest dose often 114 µM), for inactives: at the top dose activity change, negative = inhibition, usual class: inhibitors | AlphaScreen HP1-beta / biotin-H3K9me3 peptide binding | 390,000 compounds, 0.56% hits; also: potency is read from the fitted curve at half-maximal effect; nearly all actives have a fitted effect of over 70% in size
Target sequence (P83916 whole entry, looked up): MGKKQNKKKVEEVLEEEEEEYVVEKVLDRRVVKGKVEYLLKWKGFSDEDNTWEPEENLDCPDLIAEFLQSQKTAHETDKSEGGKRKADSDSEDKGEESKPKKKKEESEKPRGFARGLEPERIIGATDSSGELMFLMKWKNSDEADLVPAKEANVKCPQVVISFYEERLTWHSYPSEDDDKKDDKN
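HP1-beta protein (50 nM final) preincubated 30 min at room temperature with biotinylated H3(1-18)K9me3 peptide (50 nM) in PBS pH 7.4, 0.01% Tween-20, then compound added for 30 min. AlphaScreen streptavidin donor/nickel chelate acceptor beads (10 ug/mL final), 30 min dark, luminescence read.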
* marks the source's active call; other numbers are inactive results; ! = not confirmed by another sample; [ ] = another dose, or the depositor's remark. Most compounds without a hit are left out; they make up all but 5.3% or so of the library. Unless noted, calls follow the shape of the dose curve; as a rule, active = well fitted inhibition curve with a large enough effect; inconclusive = small, poorly fitted or top-dose-only effect; inactive = no such curve, though single readings can be large or run the other way.

CC1=C(C(N)=O)C(c2cccc(C)c2)n2nc(-c3ccc(Cl)cc3)nc2N1 (stereo unspecified) was read as JMJD2A Tudor inh -6.4%, TDP1 inh 11.6%, BAZ2B inh 3.4% and HP1b chromo inh 65.0%.
`COc1ccc2c(c1)CCCC2NS(=O)(=O)OCC(Cl)(Cl)Cl` (stereo unspecified) gave JMJD2A Tudor inh 31.4%, Six1-Eya2 blk 1.2, BAZ2B inh 18.1%, CtBP-E1A blk 9.2 and HP1b chromo inh 133.9%.
CCOc1ccc(C(=O)N2CCC(c3ccncc3)CC2)cc1 was read as JMJD2A Tudor inh 7.0%, TDP1 inh 3.4%, BAZ2B inh -3.1% and HP1b chromo inh 39.4%.
CC(/C=C/c1ccc(N(C)C)cc1)=N\N=C(/N)SC1CC(=O)N(c2ccc(C(=O)O)cc2)C1=O (stereo unspecified) was read as JMJD2A Tudor inh 31.6µM*, TDP1 inh -3.0%, Six1-Eya2 blk -10.1, BAZ2B inh 50.1µM*, CtBP-E1A blk -5.6 and HP1b chromo inh inconclusive.
For CS/C(Nc1cc(Cl)ccc1Cl)=C(/C#N)C(=O)c1ccco1 the results were JMJD2A Tudor inh inconclusive, TDP1 inh 3.8%, Six1-Eya2 blk inconclusive, BAZ2B inh 56.2µM*, CtBP-E1A blk 1.1 and HP1b chromo inh -17.7%.
For Cc1ccc(OC(=O)c2ccncc2)c(C)c1 the results were JMJD2A Tudor inh 15.9%, Six1-Eya2 blk 2.4, BAZ2B inh 12.3% and HP1b chromo inh 47.6%.
`Cc1cc(C)nc(SCC(=O)N/N=C/c2cc(C)n(-c3ccccc3C)c2C)n1` gave JMJD2A Tudor inh inconclusive, TDP1 inh -5.3%, Six1-Eya2 blk -15.9, BAZ2B inh 44.7µM*, CtBP-E1A blk -26.9 and HP1b chromo inh inconclusive.
`COc1cc(C2/C(=C(\O)c3ccc4c(c3)OCCO4)C(=O)C(=O)N2Cc2ccccc2)ccc1O` (stereo unspecified) gave JMJD2A Tudor inh -31.7%, TDP1 inh -1.5%, Six1-Eya2 blk 0.2, BAZ2B inh 50.1µM*, CtBP-E1A blk -0.2 and HP1b chromo inh 2.6%.
For Nc1cc(C(=O)O)ccc1N1CCCCC1 the results were JMJD2A Tudor inh inconclusive, TDP1 inh inconclusive, Six1-Eya2 blk 1.0, BAZ2B inh inconclusive, CtBP-E1A blk 2.1 and HP1b chromo inh -20.5%.
Screening CN(c1ccccc1)c1ccc(/C=C(\CCC(=O)O)c2nc3ccccc3s2)cc1[N+](=O)[O-] returned JMJD2A Tudor inh 44.7µM*, TDP1 inh 5.6%, Six1-Eya2 blk inconclusive, BAZ2B inh 11.2µM*, CtBP-E1A blk 3.1 and HP1b chromo inh inconclusive.
For CCOc1ccc(/C=C/C(=O)c2cc(Br)ccc(=O)c2O)cc1 the results were JMJD2A Tudor inh 50.1µM*, TDP1 inh 10.5%, Six1-Eya2 blk -19.5, BAZ2B inh 44.7µM*, CtBP-E1A blk 9.7 and HP1b chromo inh -54.6%.
Screening CC1CCCN(CCOCCSc2ccccc2)C1 (stereo unspecified) returned JMJD2A Tudor inh 2.51µM*, TDP1 inh 0.0%, Six1-Eya2 blk 13.7, BAZ2B inh -33.8%, CtBP-E1A blk 3.5 and HP1b chromo inh inconclusive.
Screening Cc1nnc(NC(=O)C2CCCO2)s1 (stereo unspecified) returned JMJD2A Tudor inh -18.6%, TDP1 inh -2.2%, Six1-Eya2 blk 3.2, BAZ2B inh 1.0%, CtBP-E1A blk 4.5 and HP1b chromo inh -4.6%.
Cc1cc(S(=O)(=O)C(CNC(=O)COc2ccc(Cl)cc2)c2cccs2)ccc1F (stereo unspecified) was read as JMJD2A Tudor inh -15.9%, TDP1 inh 1.2%, BAZ2B inh -4.7% and HP1b chromo inh 39.4%.
`Cc1ccc(S(=O)(=O)n2nc(-c3ccco3)nc2NCc2ccc(N(C)C)cc2)cc1` gave JMJD2A Tudor inh 25.1µM*, TDP1 inh 9.9%, BAZ2B inh 10µM* and HP1b chromo inh -14.8%.
`COc1cccc(CNC(=O)CCNS(=O)(=O)c2ccc3[nH]c(=O)oc3c2)c1` gave JMJD2A Tudor inh -7.5%, TDP1 inh 0.7%, Six1-Eya2 blk 1.3, BAZ2B inh -9.0%, CtBP-E1A blk 6.7 and HP1b chromo inh 31.4%.
Screening CC(C)(C)c1cc(Cl)ccc1OCCn1ccnc1 returned JMJD2A Tudor inh 5.01µM*, TDP1 inh 9.6%, Six1-Eya2 blk -5.3, BAZ2B inh 39.8µM*, CtBP-E1A blk -21.1 and HP1b chromo inh inconclusive.
c1ccc(SCCN2CCc3ccccc3C2)cc1 was read as JMJD2A Tudor inh 25.1µM*, TDP1 inh -10.5%, Six1-Eya2 blk 14.6, BAZ2B inh 4.8% and HP1b chromo inh -32.0%.
O=[N+]([O-])c1ccc(N2CCN(Cc3ccc([N+](=O)[O-])o3)CC2)cc1 was read as JMJD2A Tudor inh 20µM*, Six1-Eya2 blk 5.1, BAZ2B inh 31.6µM*, CtBP-E1A blk 2.2 and HP1b chromo inh inconclusive.
COC(=O)c1ccc(OCCCCN(C)Cc2ccccc2)cc1 was read as JMJD2A Tudor inh 31.6µM*, Six1-Eya2 blk -0.6, BAZ2B inh 56.2µM*, CtBP-E1A blk 15.3 and HP1b chromo inh inconclusive.
For CC1CCCN(C(=O)Cn2ncc3c([nH]c4ccccc43)c2=O)C1 (stereo unspecified) the results were JMJD2A Tudor inh -11.6%, TDP1 inh 0.0%, BAZ2B inh 2.6% and HP1b chromo inh 21.7%.
Cc1ccc(C(=O)Oc2ccc(/C=C3\C(=N)N4N=C(N5CCOCC5)SC4=NC3=O)cc2)cc1 was read as JMJD2A Tudor inh inconclusive, Six1-Eya2 blk -88.3*, BAZ2B inh -32.2%, CtBP-E1A blk inconclusive and HP1b chromo inh 13.5%.
For Cn1c(Sc2ccc(C(=O)O)cc2[N+](=O)[O-])nnc1-c1ccccc1 the results were JMJD2A Tudor inh 28.2µM*, TDP1 inh -8.1%, Six1-Eya2 blk -0.1, BAZ2B inh -12.7%, CtBP-E1A blk 6.5 and HP1b chromo inh -2.0%.
Screening Cc1cc(C)n(-c2nc(N(c3ccccc3)c3ccccc3)nc(-n3nc(C)cc3C)n2)n1 returned JMJD2A Tudor inh inconclusive, TDP1 inh 4.9%, Six1-Eya2 blk -7.1, BAZ2B inh -10.0%, CtBP-E1A blk 1.3 and HP1b chromo inh -3.8%.
For COc1cc(OC)c(NC(=O)c2csc3c2CCC(C)C3)cc1Cl (stereo unspecified) the results were JMJD2A Tudor inh -17.8%, TDP1 inh -2.0%, BAZ2B inh -21.5% and HP1b chromo inh 30.6%.

Source: PubChem
